Hits are enriched below; roughly 9.3% of the tested compounds scored in any of these assays.
FLuc counter – firefly luciferase modulation, counter-screen for miR-21 project | P08659 | purified FLuc, Km substrates, luminescence inhibition | Potency, µM (series often up to 57.5 µM), for the others: at the highest dose activity change, negative = inhibition, most hits filed as inhibitors | 360,000 compounds, 6.9% hits;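 further: plate controls were vehicle for no effect and reference inhibitor for full effect; nearly all actives have a fitted effect of over 55% in size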
Target sequence (P08659 whole entry, looked up): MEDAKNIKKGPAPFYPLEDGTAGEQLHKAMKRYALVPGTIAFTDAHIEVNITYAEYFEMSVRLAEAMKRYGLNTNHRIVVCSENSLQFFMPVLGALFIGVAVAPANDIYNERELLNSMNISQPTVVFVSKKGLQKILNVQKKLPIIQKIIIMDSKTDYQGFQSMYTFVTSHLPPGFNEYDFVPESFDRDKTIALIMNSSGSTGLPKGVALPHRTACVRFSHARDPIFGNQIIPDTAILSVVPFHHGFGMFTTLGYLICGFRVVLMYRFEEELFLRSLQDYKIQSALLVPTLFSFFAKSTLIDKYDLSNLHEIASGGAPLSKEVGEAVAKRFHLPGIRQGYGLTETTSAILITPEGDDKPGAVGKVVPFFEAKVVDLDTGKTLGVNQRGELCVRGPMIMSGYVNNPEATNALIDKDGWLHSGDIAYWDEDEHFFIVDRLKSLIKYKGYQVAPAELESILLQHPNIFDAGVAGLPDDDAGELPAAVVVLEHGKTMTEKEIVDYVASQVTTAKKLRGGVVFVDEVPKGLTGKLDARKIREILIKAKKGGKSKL
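Biochemical qHTS of compounds, final roughly 60 µM downward over six points, against 10 nM purified firefly luciferase using Km concentrations of substrates (10 uM D-luciferin, 10 uM ATP) in Tris acetate pH 7.5 buffer; luminescence output.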
ELG1 DNA repair – blocks ELG1-dependent DNA repair in HEK293T cells | 330,000 compounds, 2.3% hits | HEK293T ELG1-luciferase reporter, luminescence, 16 h; DNA damage induced by 5-fluorouridine | Potency, µM (highest dose often 46.1 µM), without a hit: top-dose activity change, negative = inhibition, most hits filed as inhibitors | AID 504467; further: on the % scale 0 is the no-effect control and ±100 the full control effect; nearly all actives have a fitted effect of over 55% in size
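Reporter activity after DNA damage by 5-fluorouridine is monitored. Compound-treated cells incubate 16 hr at 37 °C, then ONE-Glo is added for 30 min before luminescence reading.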
NPC1 promoter act – activators of NPC1 promoter; Huh7 NPC1 promoter luciferase reporter, 24 h; Potency, µM (series often up to 9.22 µM), for the others: at the highest dose activation, most hits filed as activators; 320,000 compounds, 2.4% hits; AID 485313; further: % of control where 0% means no effect; nearly all actives have a fitted effect of over 60% in size
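Huh7 reporter cells (NPC1 promoter driving luciferase) are dosed with compound for 24 h at 37 °C, 5% CO2; luciferase detection reagent is then added and luminescence measured after 10 min at ambient temperature.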
SMN2 splice enh – SMN2 splice variant enhancement | Potency, µM (series often up to 46.1 µM), for inactives: at the top dose activity change, positive = activation, actives largely listed as activators | HEK293 SMN2-luciferase splicing reporter, luminescence, 30-36 h | 210,000 compounds, 2.8% hits; further: % of control where 0% means no effect; nearly all actives have a fitted effect of over 55% in size
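HEK293 cells carry an SMN2 […]–luciferase reporter in which exon 7 inclusion puts luciferase in frame. Cells were plated 10-12 h before compound addition, then incubated 30-36 h at 37C. ONE-Glo luminescence was read; sodium butyrate at 4.5 mM final served as control.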
Rab9 prom act – Rab9 promoter activation; Huh7 Rab9 promoter-luciferase reporter, luminescence, 24 h; AID 485297; 320,000 compounds, 2.8% hits; Potency, µM (doses to about 9.22 µM), inactives show at the top dose activation, negative = inhibition, usual class: activators; further: % of control where 0% means no effect; nearly all actives have a fitted effect of over 60% in size
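Huh7 cells stably carrying Rab9 promoter–luciferase reporter, plated 1500 cells/well, compound added after 2 h and incubated 24 h at 37 °C; luciferase luminescence then read after 10 min with detection reagent.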
ELG1 genotoxic – genotoxicity induction in ELG1-luciferase HEK293T cells; Potency, µM (titrated, usually from 46 µM), without a hit: top-dose activity change, positive = activation, most hits filed as activators; 330,000 compounds, 1.3% hits; HEK293T ELG1-luciferase reporter, luminescence, 16 h; AID 504466; further: % of control where 0% means no effect; nearly all actives have a fitted effect of over 60% in size
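Quantitative HTS format in 1536-well plates. HEK293T ELG1-luciferase reporter cells receive test compound and are incubated 16 hr at 37 °C, 5% CO2; ONE-Glo added, 30 min room temperature, then luminescence read.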
Numbers without * were called inactive; ? = inconclusive; · = no result given; [ ] = remark or other dose. The call rests on the fitted dose curve; in most records, active means well fitted curve in the direction sought with a large enough effect; inconclusive means small, poorly fitted or top-dose-only effect, or another doubt; inactive means no such curve, though single readings can be large; an effect the other way counts as inactive or inconclusive. Potency means the concentration at half of the fitted maximal effect.

SMILES	FLuc counter	ELG1 DNA repair	NPC1 promoter act	SMN2 splice enh	Rab9 prom act	ELG1 genotoxic
CCOC(=O)N1CCc2c(sc(NC(=O)c3ccc(S(=O)(=O)N4CCCC4)cc3)c2C#N)C1	-3%	16µM*	-7%	-46%	-3%	-7%
O=C(O)c1ccc(/C=N/NC(=O)c2cc(-c3ccc4c5c(cccc35)CC4)n[nH]2)cc1	21µM*	-6%	-4%	4%	-7%	-2%
Cc1ccc(Cn2c(C(=O)O)c(CNC3CCCC3)c3ccc(C)cc32)cc1	0%	·	·	·	·	·
Cc1ccc(NC(=O)CN2C(=O)NC(C)(CC(C)C)C2=O)cc1F (stereo unspecified)	·	11%	·	·	·	-2%
O=C1N(CN2CCN(Cc3ccccc3)CC2)c2ccccc2C12OCCCO2	3%	4%	-1%	-3%	4%	0%
CC1CCc2sc(C(=O)NN)cc2C1 (stereo unspecified)	?	?	5%	·	7%	-4%
NS(=O)(=O)C#Cc1ccccc1	·	·	-37%[46.1 µM]	·	-41%[46.1 µM]	·
O=C(Nc1ccc(S(=O)(=O)Nc2nccs2)cc1)c1cc(-c2ccccc2)nc2ccccc12	?	-5%	0%	20%	-3%	-2%
CCOc1ccc(-c2cc3nc(C4CCN(C(=O)OC(C)(C)C)CC4)c(C(=O)Nc4cccc(Cl)c4C)cn3n2)cc1	-2%	·	·	-1%	·	·
O=C(Nc1cc(C(F)(F)F)ccc1Cl)c1cccnc1	7%	-7%	1%	·	3%	-1%
c1ccc2c(c1)oc1c(NCC3CCCO3)ncnc12 (stereo unspecified)	17µM*	?	-4%	0%	11%	2%
CCCC1CCC(C(=O)Nn2c(C)nc3ccccc3c2=O)CC1 (stereo unspecified)	0%	?	0%	-21%	2%	-1%
CC1CCc2nc(/C(C#N)=C/c3cccnc3)sc2C1 (stereo unspecified)	2.1µM*	?	?	2µM*	1.3µM*	2.3µM*
O=C(COc1ccccc1C(=O)N/N=C\c1ccc(O)c(O)c1)N/N=C/c1ccc(O)c(O)c1	6.7µM*	0%	-5%	?	-9%	0%
CN(Cc1ccsc1)C(=O)CCc1nnc(CCCc2ccccc2)o1	13µM*	?	19%	·	3.2µM*	?
Cc1nc(S/C(=C/c2ccc(-c3ccc(C(=O)O)cc3)o2)C(=O)O)n[nH]1	?	0%	0%	·	2%	1%
CN(C)c1ccccc1C(=O)c1ccccc1N(C)C	19µM*	?	-12%	5µM*	-11%	21µM*
COC(=O)Nc1csc2c1NC(=O)CCCC2	-3%	-3%	-3%	·	-2%	-3%
O=c1cc(NS(=O)(=O)c2ccccc2)nc(SCc2ccc(Cl)cc2)[nH]1	-1%	?	-1%	-1%	-8%	23µM*
Cc1ccc(NC(=O)CSc2nnc(COc3ccc(C#N)cc3)n2-c2ccccc2)cc1C	-2%	23µM*	-1%	-40%	5%	-13%
Cc1ccccc1CNC(=O)C(=O)NCCC1CCCCN1S(=O)(=O)c1cccs1 (stereo unspecified)	-2%	?	-3%	·	-3%	-22%
COc1cccc(NC(=O)CSc2nc(=O)[nH]c3c2CCCC3)c1	-9%	·	·	·	·	·
CC(=O)OC1CC2C(C)(C)C(O)CCC2(C)C2CC[C@]3(C)C(=CC(=O)OC3c3ccoc3)C12C (stereo partly specified)	·	·	·	-9%	·	·
CCOc1cc(/C=N/NC(=O)c2ccccc2-n2cccc2)ccc1O	1%	?	-3%	·	-11%	0%
COc1ccc(Nc2ncnc3ccccc23)cc1	15µM*	-5%	3.2µM*	11µM*	2.8µM*	14%
SMILES	FLuc counter	ELG1 DNA repair	NPC1 promoter act	SMN2 splice enh	Rab9 prom act	ELG1 genotoxic
COc1ccc(NC(=O)C2=C(C)Nc3ncnn3C2c2ccc(O)cc2)cc1 (stereo unspecified)	4%	·	·	·	·	·
CCCc1ccc(Oc2cc(Cl)nc(N)n2)cc1	-5%	?	4%	-3%[1.84 µM]	?	10%
O=C(O)c1ccc2nc(-c3ccccc3)sc2c1	2.4µM*	?	-27%	0.1µM*	-28%	?
CCCCCCOc1ccc(/C(N)=N/O)cc1	12µM*	?	2.5µM*	26%	1.6µM*	?
Cc1nnc(NC(=O)CSc2ccc(-c3ccco3)nn2)s1	?	12%	-2%	3%	2%	2%
C/C(=N\NC(=O)c1ccc(O)cc1)c1ccc2c(c1)OCCO2	13µM*	?	22%	·	28%	?
CC1(C)Cc2nc3sc(C(=O)NCCO)c(N)c3cc2CO1	27µM*	?	25%	?	15%	8%
OCCNc1nc(Nc2ccccc2)nc2ccccc12	?	-22%	-8%	-34%	-3%	-5%
Nc1ccc(CCc2nc3ccccc3o2)cc1	2.7µM*	?	2.5µM*	13µM*	1.6µM*	2.9µM*
CCCCN(C)CC(O)Cn1cc(/C=C/C(=O)c2ccc(OCC)cc2)c2ccccc21 (stereo unspecified)	17µM*	11%	-1%	-83%	-4%	0%
COc1cccc(Nc2nc3c(S(=O)(=O)c4cc(C)ccc4C)nnn3c3ccsc23)c1	-1%	·	·	·	·	·
COc1cc(-c2nnc(SCC3(c4ccccc4)OCCO3)o2)cc(OC)c1OC	-10%	?	6%	-27%	-13%	-13%
CCCSc1nc2c(cnn2-c2ccccc2)c(=O)n1N	5.4µM*	?	4.5µM*	·	0.79µM*	?
Cc1ccc(NC(=O)c2ncn[nH]2)cc1	17µM*	?	10%	15%	2%	8%
O=[N+]([O-])c1ccc(/C=N/Nc2nc(NCc3ccccc3)nc(N3CCOCC3)n2)cc1	0%	7.3µM*	0%	1%	-3%	0%
O=C(NNC1=NCCCCC1)Nc1ccc(Cl)cc1	?	13%	21%	·	?	19%
O=C(Nc1ccc(C(=O)N2CCCCC2)cc1)Nc1cccc(Cl)c1	11µM*	?	4µM*	·	3.2µM*	13%
COC(=O)c1cn[nH]c1NC(=S)Nc1ccc(C)cc1Cl	0.38µM*	?	0.4µM*	16%	0.56µM*	0.58µM*
CCCNC(=O)C1CC(=O)N(c2ccc(OCc3ccc(F)cc3)cc2)C1 (stereo unspecified)	4.8µM*	?	0.63µM*	·	0.89µM*	6.5µM*
CCOc1ccc(C(=O)COC(=O)CC)cc1	5.4µM*	18%	-2%	3%	0%	-1%
COc1ccc2oc(-c3ccc(C)c(NC(=O)c4ccc(N5CCOCC5)c([N+](=O)[O-])c4)c3)nc2c1	6µM*	?	16%	4%	4%	?

Source: PubChem (National Center for Advancing Translational Sciences (NCATS))
